Screening data as filed in PubChem BioAssay.
Shown are actives, neighbours in structure and some others; about 2.1% of the full set was active somewhere.
FUS suppressor – qHTS for Suppressors of FUS Proteinopathy: Primary screen using FUS-linked yeast assay | S. cerevisiae FUS-expressing, growth rescue, OD600, 24 h | Potency, µM (highest dose often 76.6 µM), most hits filed as activators | actives 0.24% (n = 390,000) | AID 1347120, 2019; note: nearly all actives have a fitted effect of over 55% in size
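Yeast expressing FUS under galactose induction, OD 0.005 in 2% galactose medium; compounds in a dilution series, 24 h at 30C. Growth rescue by absorbance at 600 nm; CP55940 positive control, DMSO negative.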
Abeta rescue – qHTS for compounds that reverse cellular toxicity of Amyloid beta (A-beta) peptide in yeast: Primary Screen | yeast expressing A-beta42, growth rescue, OD600, 48 h; response scale: 0% DMSO, 100% iron-clioquinol control | Potency, µM (top dose mostly 46.1 µM), hits mostly activators | actives 0.063% (n = 410,000) | AID 1347071, 2019; note: nearly all actives have a fitted effect of over 55% in size
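Yeast growth medium received pinned compounds, then yeast cells expressing toxic A-beta were added; plates incubated at 30 C for 48 hr. Growth read as absorbance at 600 nm, normalized to DMSO and equimolar FeCl3 plus clioquinol controls.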
TDP-43 yeast inh – qHTS of TDP-43 Inhibitors; TDP-43 expressing yeast growth rescue, BacTiter-Glo, 24 h; Potency, µM (titrated, usually from 46.1 µM), usual class: activators; actives 1.8% (n = 410,000); AID 652104, 2013; note: nearly all actives have a fitted effect of over 50% in size
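Growth rescue of TDP-43-toxic yeast measured as ATP luminescence (BacTiter-Glo). Cells grown to mid-log in raffinose, induced in galactose at OD600=0.02, exposed to compound 24 hr at 30 deg C.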
aSyn rescue – qHTS of alpha-syn Inhibitors; Yeast expressing alpha-synuclein, growth rescue, BacTiter-Glo, 24 h; Potency, µM (highest dose often 46.1 µM), usual class: activators; actives 0.14% (n = 370,000); note: nearly all actives have a fitted effect of over 65% in size
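Screening used galactose-induced yeast with toxic alpha-synuclein levels, exposed to compound for 24 hr at 30 deg C. Cell growth, read with BacTiter-Glo luminescence, gave the measured signal.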
Each line names hits and unclear results; the compound was inactive in the other large screens; ! = repeats disagree. Calls come from the whole dose curve; as a rule, active = well fitted curve in the direction sought with a large enough effect; inconclusive = small, poorly fitted or top-dose-only effect, or another doubt; inactive = no such curve, though single readings can be large; an effect the other way counts as inactive or inconclusive.

Nc1nc2ccc(OC(F)(F)F)cc2s1	TDP-43 yeast inh 13µM (no result: aSyn rescue)
O=[N+]([O-])c1ccccc1NCCNS(=O)(=O)c1ccc(Cl)cc1	TDP-43 yeast inh 11µM (no result: FUS suppressor)
CC(C(=O)O)(C1CCCCC1)C1(O)CCCCC1 (stereo unspecified)	TDP-43 yeast inh inconclusive
O=C(c1cc(F)cc(F)c1)N1CCCC(c2nc(-c3cccs3)no2)C1 (stereo unspecified)	none (no result: Abeta rescue, TDP-43 yeast inh, aSyn rescue)
CC(=O)c1cc2c(cc1NC(=O)CSc1nc3ccc(C)cc3[nH]1)OCO2	TDP-43 yeast inh 13µM
FC(F)(F)c1ccccc1Cc1c(C2CCCCC2)nc2ccc(Br)cn12	TDP-43 yeast inh inconclusive
CCSc1nnc2nc3[nH]c4c(C)cccc4c3nn12	none
COCCNC(=O)/C(C#N)=C/c1ccccc1Br	TDP-43 yeast inh 22.4µM
COc1ccc(Oc2nc(C)nc3c2oc2ccccc23)cc1	TDP-43 yeast inh 15.8µM
Cn1ncc(SCc2ccccc2)c(Cl)c1=O	TDP-43 yeast inh 20µM
CCOc1ccc(NS(=O)(=O)c2ccc(C(=O)N(C)Cc3cccc(OC)c3OC)cc2)cc1	FUS suppressor 22µM
CCCCCCNC(=O)C1CSCCS(=O)(=O)N1Cc1ccc(OC)cc1 (stereo unspecified)	none (no result: Abeta rescue, TDP-43 yeast inh, aSyn rescue)
Cn1c(N)c(C(C[N+](=O)[O-])c2ccccc2Cl)c(=O)n(C)c1=O (stereo unspecified)	TDP-43 yeast inh 14µM
COc1cccc(-c2cc3nc(-c4ccco4)cc(N4CCN(C(C)=O)CC4)n3n2)c1	none (no result: Abeta rescue, TDP-43 yeast inh, aSyn rescue)
COC(=O)c1cccc(CN2C(=O)SC(Nc3ccc(Br)cc3)C2=O)c1 (stereo unspecified)	FUS suppressor inconclusive, TDP-43 yeast inh 16µM (no result: aSyn rescue)
CN(N=O)c1ccc(/C=C/c2ccnc3ccccc23)cc1	none (no result: FUS suppressor, Abeta rescue, TDP-43 yeast inh)
Cc1ccc(S(=O)(=O)c2cn(CC(=O)Nc3ccc4c(c3)OCO4)c3ccc(F)cc3c2=O)cc1	none (no result: aSyn rescue)
CN(Cc1cn(Cc2ccccc2)nn1)S(=O)(=O)c1ccccc1Br	none (no result: Abeta rescue, TDP-43 yeast inh, aSyn rescue)
COc1cccc(NC(=O)CCSc2ccc3ccccc3n2)c1	TDP-43 yeast inh 13µM (no result: FUS suppressor)
Cc1c(Cl)cccc1NC(=O)CCS(=O)(=O)c1ccc2c(c1)CC(C)N2C(=O)C1CC1 (stereo unspecified)	none (no result: aSyn rescue)
Cc1cc(C)nc(Sc2ncnc3c2oc2ccccc23)n1	TDP-43 yeast inh 22µM
O=C(CBr)c1ccc(Oc2ccc(C(=O)C[n+]3ccccc3Cl)cc2)cc1	none (no result: FUS suppressor, Abeta rescue, TDP-43 yeast inh)
Cc1ccccc1S(=O)(=O)Nc1nc2ccccc2nc1Cl	TDP-43 yeast inh 10µM
O=C(O)CSc1cccc[n+]1[O-]	none
O=[N+]([O-])c1ccc(CNc2ccc(F)cc2)s1	Abeta rescue inconclusive, TDP-43 yeast inh 12.6µM
CCN(CC)CCCNC(=O)C1c2ccccc2C(=O)N(C)C1c1ccc(OC)cc1 (stereo unspecified)	TDP-43 yeast inh 22µM
COC(=O)[C@]12C[C@H](CC(=O)N3CCSCC3)C(=O)N(Cc3ccco3)C1=C[C@H](C(C)(C)C)O[C@@H]2C	none (no result: Abeta rescue, TDP-43 yeast inh, aSyn rescue)
CCCCN(CCCC)CC(O)c1cc(Cl)cc2c1-c1ccc(Cl)cc1C2=Cc1ccc(Cl)cc1 (stereo unspecified)	none (no result: FUS suppressor, Abeta rescue, TDP-43 yeast inh)
CCOC(=O)C(C(=O)OCC)C(c1ccccc1)N1CCN(c2ccccc2)CC1 (stereo unspecified)	TDP-43 yeast inh 13µM
CC1CCCN(c2nc(-c3ccccc3O)nc3ccccc23)C1 (stereo unspecified)	TDP-43 yeast inh 20µM
O=C(CCCn1c2ccccc2c(=O)c2ccccc21)Nc1cccc(Cl)c1	FUS suppressor inconclusive, TDP-43 yeast inh 35µM (no result: aSyn rescue)
O=C(O)C1C2C=CC(C3CC23)C1C(=O)O (stereo unspecified)	TDP-43 yeast inh 14µM
Cc1cccc2c(=O)n(C(=O)c3ccccc3)c(N)nc12	TDP-43 yeast inh 20µM
CC(C)C[C@@H]1Cc2[nH][nH]c(=O)c2[C@H](c2ccc(Cl)cc2)O1	TDP-43 yeast inh inconclusive
O=C1c2ccccc2-c2cc(Br)ccc2NC1O (stereo unspecified)	TDP-43 yeast inh inconclusive, aSyn rescue 22µM
CCc1ccc(-c2cn3c(n2)sc2cc(C(=O)NCCc4ccc(OC)cc4OC)ccc23)cc1	none (no result: aSyn rescue)
COc1cccc2nccc(/C=C/c3ccc(N(C)C)cc3)c12	none (no result: FUS suppressor, Abeta rescue, TDP-43 yeast inh)
CN1[C@H](Cc2ccccc2)COc2cccc(F)c2S1(=O)=O	none (no result: Abeta rescue, TDP-43 yeast inh, aSyn rescue)
COc1ccc(Cl)cc1-c1cc(C(=O)NCc2ccco2)[nH]n1	TDP-43 yeast inh inconclusive
COc1ccc2c(c1)c(C(C)=O)c(C)n2CCc1ccc(OC)c(OC)c1	TDP-43 yeast inh 20µM
CCOC(=O)N1CCN(/[N+]([O-])=N/OCOC)CC1	none (no result: FUS suppressor, Abeta rescue, TDP-43 yeast inh)
Cc1ccc(S(=O)(=O)NC(=O)COc2ccccc2C)c(C)c1	TDP-43 yeast inh 18µM (no result: FUS suppressor)
CCOC(=O)C1C(=O)C=C(c2ccc(Br)cc2)CC1c1ccco1 (stereo unspecified)	TDP-43 yeast inh 25µM
CCc1nnc(SCc2ccc(F)cc2Cl)c2cc3sc(C)cc3n12	none (no result: aSyn rescue)
COc1ccc(NC(=O)c2noc(C(C)C)c2[N+](=O)[O-])cc1	none
Cc1ccc(-c2noc(CSc3nnc(C)n3-c3ccc(C)c(C)c3)n2)cc1	TDP-43 yeast inh 35µM (no result: aSyn rescue)
CCc1ccc(NC(=O)CSc2nccn2-c2ccc(OC)cc2)cc1	FUS suppressor inconclusive, TDP-43 yeast inh inconclusive (no result: aSyn rescue)
CSc1ccc(Cc2ccc(Cl)cc2Cl)nn1	TDP-43 yeast inh 11.2µM
O=C1Cc2ccccc2C(=O)N1	TDP-43 yeast inh 22µM
Cc1ccc(NC(=O)c2cnn3c2NC(=C2CC2)C=C3C(F)F)cc1	none (no result: FUS suppressor, Abeta rescue, TDP-43 yeast inh)
CCOC(=O)C1=CCN(S(=O)(=O)c2cccc(Cl)c2)C1c1ccc(Br)cc1 (stereo unspecified)	FUS suppressor inconclusive, aSyn rescue 20µM
O=c1[nH]c(=S)[nH]c2c1C(c1ccccc1)OC(C1CCCCC1)C2 (stereo unspecified)	none
CC(C)CN1C(=O)[C@]2(CC(=O)N(C)C2c2ccccc2)c2cc(-n3cc(-c4ccccc4)nn3)ccc21 (stereo partly specified)	none (no result: Abeta rescue, TDP-43 yeast inh, aSyn rescue)
Cc1cccc(Nc2nc(N)c([N+](=O)[O-])c(NCc3ccco3)n2)c1	FUS suppressor inconclusive, TDP-43 yeast inh 14µM
CC(=O)Nc1ccc(-c2ccnc3c2CC(C(=O)Nc2ccc4c(c2)OCO4)O3)cc1 (stereo unspecified)	FUS suppressor inconclusive
CCS(=O)(=O)NCCc1csc(-c2ccccc2)n1	none
Cc1occc1-c1nnc(SCC(=O)Nc2ccncc2)n1-c1ccccc1	none (no result: Abeta rescue, TDP-43 yeast inh, aSyn rescue)
COc1ccc(Nc2nn3c(=O)c4cc5c(cc4nc3s2)OCO5)c(OC)c1	none (no result: aSyn rescue)
c1ccc(CCSc2nnc(-c3cccnc3)n2Cc2ccccc2)cc1	none (no result: Abeta rescue, TDP-43 yeast inh, aSyn rescue)
CC(C)CCNC(=O)C1COC(O)(C(Cc2ccccc2)NC(=O)[C@@H](NC(=O)OCc2ccccc2)C(C)C)CN1 (stereo partly specified)	none (no result: Abeta rescue, TDP-43 yeast inh, aSyn rescue)
CC1CCN(S(=O)(=O)c2ccc(C(=O)OC(C)C(=O)N(C)C3CCCCC3)cc2)CC1 (stereo unspecified)	none
COc1ccc(OC)c(-c2cc(C(=O)N3CCN(c4ccccc4)CC3)no2)c1	FUS suppressor inconclusive, TDP-43 yeast inh 22µM
CCCNc1ncnc2c1c(-c1ccccc1)cn2-c1ccccc1	FUS suppressor inconclusive, TDP-43 yeast inh 22µM (no result: aSyn rescue)
